Source: PubChem BioAssay
Only some compounds are listed: those with a hit (about 3.5% of all), similar ones and a draw of the others.
UGM FP inh – Mtb UDP-galactopyranose mutase inhibition | P9WIQ1 | purified UGM, fluorescence polarization probe displacement | inhibition, % at 10 µM | actives 0.06% (n = 320,000); in the data active = inhibition above about 10%, passing the limit was not always enough
Mtb FBA inh – inhibitors of M. tuberculosis fructose-bisphosphate aldolase | actives 2.3% (n = 360,000) | purified M. tuberculosis FBA, fluorescence read-out | P9WQA3 | inhibition, % at 1 µM; in the data active = inhibition above about 27%
Rv3671c protease – inhibitors of M. tuberculosis serine protease Rv3671c. inhibition, % at 5.96 µM. AID 2606. actives 0.048% (n = 320,000); in the data active = inhibition above about 38%;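 also: extracellular domain of Rv3671c used as enzyme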
Target sequence (P9WHR9 whole entry, looked up, the tested form may be a part): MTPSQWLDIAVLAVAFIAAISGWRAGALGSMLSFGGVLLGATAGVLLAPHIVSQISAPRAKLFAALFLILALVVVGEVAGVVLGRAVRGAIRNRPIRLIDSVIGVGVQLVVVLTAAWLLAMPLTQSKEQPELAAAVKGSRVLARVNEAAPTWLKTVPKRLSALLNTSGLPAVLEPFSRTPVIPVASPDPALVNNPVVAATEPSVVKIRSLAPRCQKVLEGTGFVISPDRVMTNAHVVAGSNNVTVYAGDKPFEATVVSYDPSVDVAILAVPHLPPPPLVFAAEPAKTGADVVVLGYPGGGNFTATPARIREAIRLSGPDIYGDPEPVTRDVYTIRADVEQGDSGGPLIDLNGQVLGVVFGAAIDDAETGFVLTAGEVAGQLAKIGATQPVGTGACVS
GDH-TPI inh – inhibits GDH-TPI coupling enzymes, artifact for Mtb FBA screen | GDH-TPI coupled enzyme counterscreen, NADH absorbance | inhibition, % at 4.8 µM | actives 1.2% (n = 360,000); in the data active = inhibition above about 30%
Hits are given with their value; . = inactive; / = no result given; + = active, no number.

SMILES	UGM FP inh	Mtb FBA inh	Rv3671c protease	GDH-TPI inh
O=Cc1ccc(N2CCCC2)c(F)c1	.	.	.	.
COCCCn1c(=N)c(C(=O)NCC2CCCO2)cc2c(=O)n3cccc(C)c3nc21 (centres undefined)	.	+	.	.
CCOc1ccc(-n2c([S-])c(C(=O)Nc3ccc(S(=O)(=O)N4CCOCC4)cc3)[n+]3cc(C(N)=O)ccc23)cc1	.	.	.	39
COc1ccc(S(=O)(=O)Nc2ccc(S(=O)(=O)Nc3cc(C)nc(C)n3)cc2)cc1OC	.	.	.	.
C(=C\c1ccco1)/C=N/n1cnnc1	.	.	.	51
COc1ccc(O)c(C(=O)CC(=O)c2ccccc2C)c1	.	.	.	.
CC1(C)CC(=O)c2sc(NC(=O)CN3C(=O)CCC3=O)nc2C1	.	.	.	31.8
CN1CCN(CCc2nc3cc(NC(=O)COc4ccc([N+](=O)[O-])cc4)ccc3n2C)CC1	.	.	.	.
CCN(CC)CCCNC(=O)/C(=C\c1cccn1C)NC(=O)c1cccs1	.	.	.	35
COc1ccc(-c2ccnc3nc(Sc4ncc(C(F)(F)F)cc4Cl)nn23)cc1	.	+	.	.
N#Cc1c(N)nc2c(c1-c1ccc3c(c1)OCO3)CCc1ccccc1-2	.	31	.	.
N#C/C(=N\Nc1ccccc1)C(N)=S	.	.	.	31.0
CCN(Cc1ccccc1)c1ccc(/C=N/NS(=O)(=O)c2ccc(C)c([N+](=O)[O-])c2)cc1	.	.	.	32
CCOC(=O)c1c(=O)n(O)c2ccc(OC)cc2[n+]1[O-]	14.6	.	.	.
CCOC(=O)C1(CCOc2ccccc2)CCN(Cc2ccc(O)c(OCC)c2)CC1	.	.	.	.
O=C(N/N=C/c1ccc([N+](=O)[O-])cc1)c1ccc2nc[nH]c2c1	.	.	.	37
CN1CCC(OC(c2ccccc2)c2ccccc2)CC1	.	.	.	.
CCN(C(=O)COC(=O)c1cccc(-n2cnnn2)c1)C1CCCCC1	.	.	.	.
Cc1c2c(n3c(nc4ccccc43)c1C#N)N(CCN(C)C)CC2	.	+	.	.
C=CCc1cc(/C=C2/NC(=O)N(CC(=O)OC)C2=O)cc(OC)c1O	.	.	.	32.1
CC(C)CCn1c(N)c(C(=O)NCc2cccs2)c2nc3ccccc3nc21	.	.	.	.
Cc1[nH]n(C)c(=O)c1[N+](=O)[O-]	.	.	.	.
Cc1cc(/C=C(\C#N)C(=O)NCc2ccco2)c(C)n1-c1cccnc1	.	.	.	31.0
CC(C)C[C@H](NC(=O)N1CCn2c1nc1ccccc12)C(=O)N[C@H](Cc1ccccc1)C(=O)O	.	.	.	.
N=C1/C(=C\c2coc3ccccc3c2=O)C(=O)N=C2SC(c3ccncc3)=NN12	.	.	.	32.1
SMILES	UGM FP inh	Mtb FBA inh	Rv3671c protease	GDH-TPI inh
O=C(c1ccccc1)N1CCCCCC1	.	.	.	.
CCOC(=O)N/N=C/c1ccc(N(CC)CC)cc1O	.	.	.	41
CCOC(=O)C(=CNc1ccccc1N1CCOCC1)C(=O)OCC	.	.	.	50.3
O=C(O)c1ccc(-c2nc(-c3ccccc3)c(-c3ccccc3)[nH]2)cc1	.	+	.	.
O=C(CN1CCN(c2ccc(F)cc2)CC1)Nc1nccs1	.	.	.	.
COC(=O)/C(C#N)=C1/SC=C(C)N1c1ccccc1	.	.	.	.
Cc1[nH]n(-c2cccc3ccccc23)c(=O)c1C=Nc1ccc2[nH]c(=O)[nH]c2c1	.	.	.	34.7
COc1ccc(C(=O)Nc2ccc(N3CCN(C(=O)c4ccccc4C)CC3)cc2)cc1	.	.	.	.
CCOc1ccc(NC(=O)CSc2nnnn2-c2ccc(C(N)=O)cc2)cc1	.	.	.	.
CC(C)(C)C(=O)Nc1ccc(C(=O)CSc2nnc(C3CC3)n2C2CC2)cc1	.	.	.	.
COC(=O)C1=C(c2cccc(OCc3ccccc3)c2)C[C@@H]2CC[C@H]1N2C(=O)NCCOc1ccccc1Cl	.	.	.	.
Cc1onc(-c2ccccc2)c1C(=O)Nc1nnc(CC(C)(C)C)s1	.	.	.	.
CCCCOc1ccc(N=Cc2cccs2)cc1	/	.	.	.
Oc1ccc(/C=N/n2c(-c3ccccc3)n[nH]c2=S)cc1Br	.	.	/	48
COc1ccccc1C(CNC(=O)CCNS(=O)(=O)c1ccc(Br)cc1)N1CCCC1 (centres undefined)	/	.	/	.
Clc1cccc(Cc2c(C3CCCCC3)nc3ccc(Cl)cn23)c1	/	.	/	/
O=C(N/N=C/c1cc2cc3c(cc2nc1Cl)OCCO3)c1ccccc1O	.	.	.	.
O=C(NCc1ccc(F)cc1)Nc1ccc(Cl)cc1	.	.	.	.
O=C(NNC(=S)Nc1cccc2ccccc12)c1cccc(Br)c1	.	.	.	35
O=c1oc2cc(O)ccc2cc1S(=O)(=O)c1ccccc1	.	+	.	.
O=C(NCC(F)(F)F)[C@H]1O[C@@H](n2ccc(=O)[nH]c2=O)[C@H](O)[C@@H]1O	/	.	/	/
COc1cc(/C=C/C(=O)OCC(=O)N2CCc3ccccc3C2)ccc1O	.	.	.	57
c1ccc2c(c1)-c1nc3ccccc3cc1C2N1CCCCC1 (centres undefined)	/	.	/	.
CCOC(=O)c1nc(Nc2ccc(C(=O)O)cc2)c2ccccc2n1	.	.	.	31
CCN1CCN(c2cc(C)c3cc(NC(=O)c4cc(OC)cc(OC)c4)ccc3n2)CC1	.	.	.	34
SMILES	UGM FP inh	Mtb FBA inh	Rv3671c protease	GDH-TPI inh
O=Cc1ccc(N2CCCCCC2)cc1	.	.	.	34
O=C(OCCN1C(=O)c2ccccc2C1=O)c1cc(S(=O)(=O)N2CCOCC2)ccc1Cl	.	.	.	.
CN(C(=O)c1cccc(NC(=O)Cc2ccc(NC(=O)C3CCN(C(=O)c4ccccc4)CC3)cc2)c1)C1CCCC1	/	.	/	.
CCC(=O)Nc1nnc(/C=C/c2ccc(OC)cc2)s1	.	.	.	43
CC(C)N1CCC1(C)C(=O)Nc1nc2ccccc2[nH]1 (centres undefined)	/	.	/	.
CCOC(=O)C1=C(COC(=O)c2ccc([N+](=O)[O-])o2)NC(=O)NC1C (centres undefined)	.	.	.	.
Cc1cc2c3c([nH]c2cc1S(=O)(=O)NCCCOC(C)C)CC(C)(C)CC3=O	.	.	.	.
Cc1oc2c(CN3CCCC3)c(O)ccc2c(=O)c1-c1ccccc1	.	118	.	.
COc1ccc(S(=O)(=O)N2CCCCC2c2cc(C(=O)N3CCOCC3)no2)cc1 (centres undefined)	/	.	/	.
C=CCn1c(O)c(C=Nc2ccc(OC)cc2C)c(=O)[nH]c1=O	.	.	.	42.5
COc1ccc(-c2cn3cc(C)ccc3n2)cc1OC	.	161	.	.
COc1cc(/C=N/n2c(-c3ccccc3)n[nH]c2=S)ccc1O	.	.	.	.
CCC1NC(=O)c2cc3ccccc3cc2-n2c1nc1cc(OC)c(OC)cc1c2=O (centres undefined)	/	.	/	.
